# HP1b binding inh – HP1-beta chromodomain-methylated histone interaction inhibition. AlphaScreen HP1-beta / biotin-H3K9me3 peptide binding. actives 0.56% (n = 390,000). Potency, µM (series often up to 114 µM), for inactives: top-dose activity change, negative = inhibition, most hits filed as inhibitors. P83916. AID 540317; further: nearly all actives have a fitted effect of over 70% in size
# Target sequence (P83916 whole entry, looked up): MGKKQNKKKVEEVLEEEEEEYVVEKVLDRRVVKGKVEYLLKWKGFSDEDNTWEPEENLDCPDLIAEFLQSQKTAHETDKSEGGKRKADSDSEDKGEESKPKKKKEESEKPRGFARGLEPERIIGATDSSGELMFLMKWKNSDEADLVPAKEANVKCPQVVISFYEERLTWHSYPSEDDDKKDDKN
#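 HP1-beta protein (50 nM final) preincubated 30 min at room temperature with biotinylated H3(1-18)K9me3 peptide (50 nM) in PBS pH 7.4, 0.01% Tween-20, then compound added for 30 min. AlphaScreen streptavidin donor/nickel chelate acceptor beads (10 ug/mL final), 30 min dark, luminescence read.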
# BAZ2B inh – blocks human BAZ2B; AlphaScreen BAZ2B-H3K14Ac peptide displacement; actives 4.4% (n = 360,000); Potency, µM (series often up to 114 µM), for the others: top-dose activity change, negative = inhibition, usual class: inhibitors; Q9UIF8; AID 504333; further: on the % scale 0 is the no-effect control and ±100 the full control effect; nearly all actives have a fitted effect of over 60% in size
#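 BAZ2B (50 nM) with biotin-H3(5-23)K14Ac peptide (50 nM) in PBS pH 7.4, 0.01% Tween-20, preformed 30 min, then compound 30 min at room temperature; top concentration 110uM. AlphaScreen streptavidin donor/nickel chelate acceptor beads (10 ug/mL final), 20 min dark, signal read.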
# G9a inh – blocks human histone lysine methyltransferase G9a; Q96KQ7; G9a H3K9 monomethylation, AlphaScreen, 2 h; Potency, µM (series often up to 102 µM), for the others: at the top dose activity, negative = inhibition, usual class: inhibitors; actives 8.8% (n = 350,000); AID 504332; further: on the % scale 0 is the no-effect control and ±100 the full control effect; nearly all actives have a fitted effect of over 75% in size
# Target sequence (Q96KQ7 913-1193 limits assumed): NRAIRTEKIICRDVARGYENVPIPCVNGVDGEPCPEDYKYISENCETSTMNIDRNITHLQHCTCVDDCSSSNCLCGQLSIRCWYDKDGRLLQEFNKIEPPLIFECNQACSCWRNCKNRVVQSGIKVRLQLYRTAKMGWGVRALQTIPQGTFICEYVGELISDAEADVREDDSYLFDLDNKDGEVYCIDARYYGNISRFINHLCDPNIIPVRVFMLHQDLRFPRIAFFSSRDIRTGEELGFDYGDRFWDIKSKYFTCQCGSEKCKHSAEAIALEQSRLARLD
#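 Methyltransferase reactions run at room temperature for 2 h (20 nM enzyme, 500 nM biotin-H3K9 peptide, 20 uM SAM) after a 15 min compound preincubation; product detected by AlphaScreen beads and anti-H3K9me1 antibody.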
# Sfp inh – blocks B. subtilis Sfp PPTase activity; actives 3.5% (n = 310,000); Q9F4F7; Biochemical Sfp PPTase activity, qHTS; Potency, µM, without a hit: largest response in the series, negative = inhibition, actives largely listed as inhibitors;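 further: the enzyme is Sfp with the accession as filed and its product quenches rhodamine fluorescence; 0% = enzyme reaction without inhibitor and -100% = no enzyme wells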
#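 Fluorescence-quenching assay: 15 nM Sfp-PPTase preincubated 15 min at room temperature with compound, then 5 uM rhodamine-CoA and 12.5 uM BHQ-2-labelled YbbR peptide added. Fluorescence (ex 525/em 598 nm) read at start and after 30 min; difference gives rate.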
# JMJD2A Tudor – inhibitors of human JMJD2A Tudor domain | Potency, µM (top dose mostly 114 µM), for the others: at the top dose activity change, negative = inhibition, actives largely listed as inhibitors | AID 504339 | actives 4.4% (n = 390,000) | O75164 | AlphaScreen JMJD2A-Tudor / H3K4me3 peptide binding; further: on the % scale 0 is the no-effect control and ±100 the full control effect; nearly all actives have a fitted effect of over 50% in size
# L3MBTL1 block – L3MBTL1 (human) inhibition; Q9Y468; AlphaScreen L3MBTL1–H3K9me1 peptide binding; Potency, µM (series often up to 57.1 µM), for inactives: at the highest dose activity, negative = inhibition, hits mostly inhibitors; actives 0.66% (n = 230,000); AID 485360; further: on the % scale 0 is the no-effect control and ±100 the full control effect; nearly all actives have a fitted effect of over 60% in size
#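 L3MBTL1 (50 nM) pre-complexed 30 min with biotinylated H3(1-15)K9me1 peptide (75 nM), then compounds added for 30 min at room temperature; AlphaScreen streptavidin donor/nickel chelate acceptor beads (10 ug/mL final) read after 30 min dark incubation.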
# * marks the source's active call; other numbers are inactive results; u = inconclusive; x = no result shown; ! = a repeat was not active; [ ] = remark or other dose. Rows were chosen to be rich in hits. Some 12% of all compounds tested hit in one or more screens of this group. The call rests on the fitted dose curve; in most records, active means well fitted curve in the direction sought with a large enough effect; inconclusive means small, poorly fitted or top-dose-only effect, or another doubt; inactive means no such curve, though single readings can be large; an effect the other way counts as inactive or inconclusive. Potency means the concentration at half of the fitted maximal effect.
SMILES,HP1b binding inh,BAZ2B inh,G9a inh,Sfp inh,JMJD2A Tudor,L3MBTL1 block
CN1CCN(S(=O)(=O)c2cccc(C(=O)Nc3cc(C(F)(F)F)ccc3N3CCCCC3)c2)CC1,11.9%,-11.0%,44.7µM*,x,-31.1%,-12.2%
CC(=O)c1ccc(Nc2cc(C)nc3nc(Cc4ccc(Cl)cc4)nn23)cc1,14.9%,-7.1%,u,x,-23.3%,x
CC(C)(C)c1ccc(NC(=O)C2=CN3CCS(=O)(=O)N=C3C=C2)cc1,26.3%,12.2%,7.08µM*,x,3.7%,2.7%
CCSC1=N/C(=C\C=C2/Oc3ccccc3N2CC)C(=O)S1,u,31.6µM*,12.6µM*,-6.9%,35.5µM*,x
CCc1ccccc1NC(=O)Nc1nnc(N(C)Cc2ccccc2)s1,31.8%,-7.9%,-5.3%[59 µM],x,-13.2%,x
CN(C)S(=O)(=O)c1ccc(NC(=S)NC(=O)c2cccs2)cc1,14.7%,-17.1%,-0.9%,31.6µM*,-25.2%,2.2%
COc1ccc(CN(C)C2CCN(C)CC2)cc1OC,1.2%,56.2µM*,28.2µM*,5.7%,89.1µM*,-15.5%
Cn1ccc(C(=O)NC(=S)Nc2ccc([N+](=O)[O-])cc2O)n1,-3.0%,-31.6%,25.1µM*,u,-27.7%,x
CCc1nnc(NC(=O)C2CCCCC2)s1,22.3%,5.6%,u,31.6µM*,7.5%,-3.5%
COc1ccc(Nc2cc(C(=O)NCCCN(C)C3CCCCC3)c3ccccc3n2)c(OC)c1,u,x,u,x,20µM*,x
Fc1ccc(CNc2cc(-c3ccccc3)nc3nncn23)cc1,53.9%,-4.2%,2.3%[59 µM],x,-0.9%,x
COc1cc(NC(=O)CCN2CCN(Cc3ccccc3)CC2)cc(OC)c1,12.6%,-31.3%,-2.5%[59 µM],-9.6%,-5.4%,x
Cc1c(Cl)cccc1NS(=O)(=O)c1ccc(-c2cnc(C3CC3)o2)cc1,25.3%,-27.3%,-1.5%[59 µM],x,-17.9%,x
Fc1ccc(N/N=C/c2cccnc2)c(F)c1,18.3%,-26.2%,31.6µM*,-6.2%,-24.0%,-15.7%
COc1cc(C2/C(=C(\O)c3ccc4c(c3)CC(C)O4)C(=O)C(=O)N2CCN2CCOCC2)cc(OC)c1OC (configuration not stated),12.4%,-22.6%,70.8µM*,4.0%,u,x
CN(C)CCCn1c(=S)[nH]c2ccccc2c1=O,4.0%,-4.8%,50.1µM*,u,0.0%,-15.9%
CSc1ccc(CNC(=O)c2cc3c(=O)n(Cc4ccco4)ccc3nc2C)cc1,120.5%,2.8%,-9.4%[59 µM],x,-14.0%,x
O=C(COc1cc(F)ccc1[N+](=O)[O-])Nc1ccc(N2CCCCC2)cc1,u,31.6µM*,u,x,39.8µM*,u
CCOC(=O)c1c(S(=O)(=O)N2CCC(C(=O)N3CCN(c4ccccc4F)CC3)CC2)c(C)n(C)c1C,-17.5%,u,9.2%[59 µM],x,-30.7%,x
COc1ccc2c(c1)c1c(c(=O)n(CCc3ccccc3)c(=O)n1Cc1ccc(Cl)cc1)n2C,35.7%,-1.8%,4.5%[59 µM],x,11.0%,x
CCN(CC)CCN(Cc1cc2ccc(C)c(C)c2[nH]c1=O)C(=S)NCc1ccco1,u,u,50.1µM*,56.2µM*,u,-1.0%
CCOC(=O)c1c(C)c(-c2ccccc2)n(CC(=O)NCc2cccc(OC)c2)c1C,23.0%,-0.2%,0.6%[59 µM],x,6.5%,x
CCOc1ccc(C(=O)CSc2nc3cc(C(=O)NC4CCCC4)ccc3c(=O)n2CC2CCCO2)cc1 (configuration not stated),33.8%,1.6%,-1.3%[59 µM],x,3.6%,x
C=CCn1c(=O)c2ccccc2n2c(SCC(=O)N(C)C)nnc12,37.5%,-16.1%,-0.3%,5.3%,-3.0%,x
O=C1C(Cl)=C(Nc2ccccc2O)C(=O)N1c1ccccc1,u,u,7.94µM*,22.4µM*,35.5µM*,-3.0%
SMILES,HP1b binding inh,BAZ2B inh,G9a inh,Sfp inh,JMJD2A Tudor,L3MBTL1 block
CC(=O)N1CCc2cc(S(=O)(=O)NC(Cc3ccccc3)C(=O)NCc3ccccc3Cl)ccc21 (configuration not stated),56.6%,x,u,x,3.0%,x
N=C1S/C(=C\c2ccc(-c3cccc(Cl)c3)o2)C(=O)N1c1nccs1,-14.7%,-31.5%,3.55µM*,35.5µM*,u,u
Cc1cc(N2CCCC2)nc2ccc(NC(=S)NCCCN3CCC(C)CC3)cc12,6.8%,x,50.1µM*,9.7%,-32.2%,x
CCCCCCOc1cccc(N)c1,5.4%,-36.5%,u,17.9%,-33.8%,2.6%
CC1CCN(CC2CCN(C(=O)NCc3ccccc3)CC2)CC1,u,-3.2%,4.4%[59 µM],x,-0.3%,x
Clc1ccc(Cn2cnc3ccccc32)cc1,27.1%,-3.1%,6.8%[12.7 µM],12.9%,-16.2%,3.5%
O=C(CNCC1CCCO1)N1CCCc2ccccc21 (configuration not stated),u,56.2µM*,u,-10.9%,3.98µM*,x
COc1cc(C(=S)N2CCCC2)cc(OC)c1OC,5.4%,-19.1%,39.8µM*,50.1µM*,-18.1%,-4.8%
CC(=O)NC1=C(NC2CCS(=O)(=O)C2)C(=O)c2ccccc2C1=O (configuration not stated),44.7µM*,-18.7%,1.78µM*,31.6µM*,20µM*,-12.3%
NC(=O)c1c(NC(NC(=O)c2ccco2)(C(F)(F)F)C(F)(F)F)sc2c1CCCC2,2.2%,u,u,22.4µM*,-8.8%,x
Cc1ccc(CCNC(=O)c2cc3sccc3n2Cc2ccc(F)cc2)cc1,35.6%,-1.6%,-15.6%[59 µM],x,-10.6%,x
c1ccc(OCCCn2ccnc2)cc1,15.2%,0.6%,x,-5.4%,-15.3%,5.4%
O=C(NN1C(=O)/C(=C/c2ccc(O)c([N+](=O)[O-])c2)SC1=S)c1ccccc1Cl,u,35.5µM*,14.1µM*,-8.7%,u,x
CC(C)CSC1=NSC2=NC(=O)/C(=C\c3cccs3)C(=N)N12,-4.2%,u,44.7µM*,22.7%,u,-3.0%
COc1cc(NS(=O)(=O)c2ccc(C)c(C)c2)c(OC)cc1Cl,17.9%,-2.2%,u,79.4µM*,-11.2%,x
O=[N+]([O-])c1cccc(N/N=C/c2cccc(O)c2O)c1,-16.4%,u,22.4µM*,-21.6%,-30.2%,u

# Source: PubChem BioAssay
